From PubChem BioAssay
The list is not random: actives were taken first. Their share in the collection is about 3.4%.
GBA mod: alters purified human glucocerebrosidase activity | purified enzyme, resorufin glucoside fluorescence (screen aimed at inhibitors), 20 min | Potency, µM | 48,000 tested, 1.1% active | AID 360; in the data active = potency below about 15 µM; inconclusive = mostly about 16 µM to 33 µM;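 also: the screen sought inhibitors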
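Wild-type enzyme at 0.2 nM final in 50mM citric acid/KH2PO4, 10mM sodium taurocholate, 0.01% tween-20, pH 5.9, with resorufin beta-D-glucopyranoside at 30 uM final. Compounds titrated, 20 min at RT, red fluorescence read; AC50 from titration.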
FLuc inh: firefly luciferase inhibition | 72,000 tested, 2.2% active | purified firefly luciferase, luminescence, 8 min | P08659 | Potency, µM (titrated, usually from 57.1 µM), for the others: at the top dose activity change, negative = inhibition, hits mostly inhibitors; active = well fitted inhibition curve with a large enough effect; inconclusive = small, poorly fitted or top-dose-only effect; also: % is scaled to controls: 0 for no effect and ±100 for the full control effect; nearly all actives have a fitted effect of over 40% in size
Target sequence (P08659 whole entry, looked up): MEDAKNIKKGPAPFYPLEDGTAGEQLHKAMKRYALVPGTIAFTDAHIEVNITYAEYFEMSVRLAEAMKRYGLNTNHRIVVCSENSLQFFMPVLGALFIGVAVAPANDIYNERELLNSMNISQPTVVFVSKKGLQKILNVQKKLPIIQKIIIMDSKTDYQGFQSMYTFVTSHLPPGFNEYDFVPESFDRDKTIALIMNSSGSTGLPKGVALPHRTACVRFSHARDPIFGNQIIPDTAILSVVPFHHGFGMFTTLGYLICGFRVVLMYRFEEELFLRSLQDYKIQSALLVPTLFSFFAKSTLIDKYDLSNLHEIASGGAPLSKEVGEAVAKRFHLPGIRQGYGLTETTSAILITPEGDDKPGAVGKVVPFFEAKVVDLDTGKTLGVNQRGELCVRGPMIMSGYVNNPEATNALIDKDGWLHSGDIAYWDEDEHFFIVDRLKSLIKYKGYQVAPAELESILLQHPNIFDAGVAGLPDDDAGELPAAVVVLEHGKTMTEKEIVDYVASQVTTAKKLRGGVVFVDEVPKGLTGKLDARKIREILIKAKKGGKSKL
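Here, luciferase activity is measured as luminescence following an 8 min room-temperature reaction at 10 uM ATP, pH 7.2. Every library sample is titrated.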
Bst PK mod: modulators of Bacillus stearothermophilus pyruvate kinase | purified pyruvate kinase, luminescence ATP production; ribose 5-phosphate activator present at AC10 | Potency, µM | 51,000 tested, 1.2% active | AID 361; in the data active = potency below about 11 µM; inconclusive = mostly about 12 µM to 25 µM;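 the screen sought inhibitors and activators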;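 also: scaled between full activation by ribose 5 phosphate and full inhibition by luteolin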
Active calls of the source: *; i = inactive; u = inconclusive; x = no result given; [ ] = another dose, or the depositor's remark. Potency is read from the fitted curve at half-maximal effect.

SMILES | GBA mod | FLuc inh | Bst PK mod
c1ccc(-c2cn3c4c(sc3n2)CCCC4)cc1 | x | 0.4µM* | 0.33*
COC(=O)CCn1nnc(-c2cccs2)n1 | >77 | 3% | >57
CO[C@H]1COC(=O)[C@@H](CCSC)NC(=O)C/C=C\[C@@H](C)[C@H](OC)COC(=O)[C@@H](OCc2ccccc2)/C=C\[C@@H]1C | x | 0%[11.4 µM] | x
O=C(Cn1nnc(-c2ccccc2F)n1)Nc1ccc(C(=O)N2CCOCC2)cc1 | >77 | -1% | >57
Cc1ccc(S(=O)(=O)N2CCCCC2)cc1C(=O)c1nccn1C | 10* | 1% | >57
CC(=O)Nc1ccc(-c2nc3c(C)cccc3[nH]2)cc1 | u | 3.2µM* | x
CN(C)Cc1ccccc1-c1ccc2ncnc(NCc3cccs3)c2c1 | x | 3%[2.29 µM] | x
c1ccc2[nH]c(SCc3ccc(-c4nnco4)cc3)nc2c1 | >77 | u | x
Cn1c(-c2ccc(Cl)cc2)cnc1N | u | 7% | x
O=C(Nc1nnc(C2CCCCC2)s1)c1cccs1 | >77 | u | >57
O=C(Nc1ccc(N2CCOCC2)c(Cl)c1)C1CCCCC1 | x | -2% | x
CCn1cnc2cc(NCc3cccc(OC)c3O)ccc21 | 14* | -26% | x
CCCCn1cnc2cc(NCc3cccc(OC)c3O)ccc21 | u | -11% | >57
O=c1c(-c2cc(F)cc(F)c2)nc2cncnc2n1Cc1ccc(F)cc1 | x | 1%[11.4 µM] | x
CO/N=C(\C)CCN1CCCc2nc(C)c(C)cc21 | x | 1%[11.4 µM] | x
NC(N)=N/N=C(/c1ccccc1)c1ccc(O)cc1O | x | 1%[11.4 µM] | x
O=C(Nc1ccon1)c1ccc2c(c1)OCO2 | >77 | -13% | >57
COc1ccc(CCNc2oc(COc3ccc(Br)cc3)nc2C#N)cc1OC | x | -6% | x
Cn1c(=O)c(-c2ccc(Cl)cc2)nc2cnc(N3CCOCC3)nc21 | x | 0%[11.4 µM] | x
Cn1c(-c2ccc(F)cc2)cnc1SCC(=O)N1CCCCC1 | >77 | 16µM* | x
COCC(=O)N1CCC2(CCCN(C(=O)Nc3ccc(OC)cc3)C2)CC1 | x | 2%[11.4 µM] | x
CCN(CC)S(=O)(=O)c1cc(C(=O)Nc2ccc(Cl)cn2)ccc1C | x | 7.9µM* | x
CCOC(=O)c1c(C)[nH]c(C(=O)COC(=O)c2ccncc2)c1C | >77 | -2% | >57
Cn1ccnc1SCc1cn2cc(Br)ccc2n1 | x | 16µM* | i
COc1ccc(-c2noc(CCC(=O)Nc3cccc(C)c3)n2)cc1 | >77 | 1% | >57
SMILES | GBA mod | FLuc inh | Bst PK mod
COc1cc(-c2nc(-c3ccccn3)no2)cc(OC)c1OC | x | -25% | x
CCCCC(=O)Nc1cccc(NC(=O)c2ccc(Br)o2)c1 | >77 | -3% | >57
Clc1cccc(-c2nc(-c3ccccn3)no2)c1 | >77 | 2.5µM* | 3.3*
O=C(Nc1ccc2c(c1)OCO2)c1cccc(Cl)c1 | >77 | 13µM* | x
O=C(CN1C(=O)c2cccc3cccc1c23)Nc1ccc2c(c1)OCO2 | >77 | 1% | 1.9*
Cc1ncoc1C(=O)Nc1ccccc1C(N)=O | >77 | 0% | >57
CCn1c(=O)[nH]c2cc(Cl)c(Cl)cc21 | x | 4% | x
CO[C@H]1COC(=O)[C@@H](C)COC(=O)[C@@H](COCc2ccccc2)NC(=O)C/C=C\[C@H]1C | x | 1%[11.4 µM] | x
CCCSc1nnc2n(C)c(=O)c3c4c(sc3n12)CCC4 | x | -1%[25.5 µM] | 4.7*
COCc1nnc(NC(=O)CCc2ccccc2)s1 | >77 | 1% | >57
Cc1cc(C(=O)Nc2cccnc2)on1 | x | 1% | x
c1ccc2[nH]c(CN3CCN(c4ncnc5c4oc4ccccc45)CC3)nc2c1 | >77 | -2% | x
COc1ccc(-c2nn3c(-c4ccc(F)cc4)nnc3s2)cc1 | >77 | 1% | x
O=C(COC(=O)c1cnccn1)c1ccc(Br)cc1 | x | -22% | x
O=C(Nc1ccc(OC(=O)c2ccco2)cc1)c1ccco1 | >77 | 13µM* | i
N#Cc1ccc(OC(=O)c2ccc(N=C(N)N)cc2)cc1 | x | 0%[11.4 µM] | x
Cn1c(=O)n(CCc2ccccc2)c(=O)c2c1nc1n2CCCN1CCc1ccccc1 | 9* | -1% | >57
COCCN1Cc2cccc(C(=O)Nc3cccnc3)c2C1=O | >77 | 0% | x
COc1ccccc1-c1ccc(NC2CCCCC2)nn1 | x | 13µM* | x
CO[C@H]1COC(=O)[C@H](C)NC(=O)[C@@H](C)COC(=O)[C@H]2CCCN2C(=O)C/C=C\[C@H]1C | x | 0%[11.4 µM] | x
